Article PMC5540273 (PLoS ONE, 2017)

What was measured:
Settings in all cases: concentration: 1 μM, replicates: in singlicate; n = 1
[1] = system: TYK2(JH2domain-pseudokinase)
TYRO3 = system: TYRO3
ULK1 = system: ULK1
ULK2 = system: ULK2
ULK3 = system: ULK3
VEGFR2 = system: T1, VEGFR2
T1 construct: gene KDR

VPS34 = system: T2, VPS34
T2 construct: gene PIK3C3

VRK2 = system: VRK2
WEE1 = system: WEE1
WEE2 = system: WEE2
WNK1 = system: WNK1
WNK2 = system: WNK2
WNK3 = system: WNK3
WNK4 = system: WNK4
YANK1 = system: T3, YANK1
T3 construct: gene STK32A

YANK2 = system: T4, YANK2
T4 construct: gene STK32B

YANK3 = system: T5, YANK3
T5 construct: gene STK32C

YES = system: T6, YES
T6 construct: gene YES1

YSK1 = system: T7, YSK1
T7 construct: gene STK25

YSK4 = system: T8, YSK4
T8 construct: gene MAP3K19
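Further: KINOMEscan kinase panel screen.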

Compound	%Inh [1]	%Inh (TYRO3)	%Inh (ULK1)	%Inh (ULK2)	%Inh (ULK3)	%Inh (VEGFR2)	%Inh (VPS34)	%Inh (VRK2)	%Inh (WEE1)	%Inh (WEE2)	%Inh (WNK1)	%Inh (WNK2)	%Inh (WNK3)	%Inh (WNK4)	%Inh (YANK1)	%Inh (YANK2)	%Inh (YANK3)	%Inh (YES)	%Inh (YSK1)	%Inh (YSK4)
N#Cc1cnc2cc(-c3cnc(CNCCN4CCOCC4)s3)ccc2c1Nc1ccc(Oc2ccccc2)cc1 [GW664114]	36%	84%	10%	0%	48%	12%	0%	8%	7%	23%	74%	95.9%	94.2%	89%	0%	0%	0%	97.1%	19%	97%
COc1ccc(C2=C(Nc3cccc(O)c3)C(=O)NC2=O)cc1 [SB-390766]	46%	0%	26%	0%	25%	0%	0%	0%	90%	6%	16%	99.7%	34%	87%	0%	0%	17%	0%	0%	44%
CC(C)(C)c1ccc(C(=O)Nc2cn3cc(-n4ccnc4)ccc3n2)cc1	11%	0%	0%	14%	10%	0%	39%	0%	0%	36%	0%	3%	0%	0%	0%	0%	0%	0%	0%	79%
COc1cccc2c(-c3ccncc3)c(-c3ccc(F)cc3)nn12 [GW468513]	67%	0%	3%	0%	0%	0%	10%	12%	4%	0%	0%	0%	31%	24%	65%	72%	72%	15%	4%	6%
CN(c1ccc2c(c1)nc(NCc1ccccc1)n2C)c1ccnc(Nc2ccc(CS(C)(=O)=O)cc2)n1.Cl [GW811603]	0%	0%	0%	16%	9%	99.5%	40%	100%	0%	29%	0%	2%	11%	0%	0%	0%	0%	0%	0%	97.3%
CC(C)c1nc(-c2ccc(F)c(NS(=O)(=O)c3c(F)cccc3F)c2)c(-c2ccnc(Nc3ccc(N4CCOCC4)nc3)n2)s1 [GSK1804250]	0%	86%	9%	19%	50%	47%	0%	11%	5%	16%	7%	0%	0%	31%	42%	71%	15%	99.2%	32%	40%
Cc1ccccc1CC(=O)N1CCc2cc(-c3cn(C)c4ncnc(N)c34)ccc21 [GSK2603346]	40%	0%	16%	0%	19%	69%	2%	0%	0%	17%	18%	25%	50%	8%	7%	0%	22%	18%	54%	84%
Cc1cccc(Nc2nc(NCCN)ncc2C(N)=O)c1 [GSK1292139]	95.8%	0%	64%	78%	41%	3%	0%	18%	0%	26%	7%	0%	31%	15%	9%	0%	0%	6%	31%	88%
Cc1cc(-c2c(-c3ccc(F)cc3)ncn2CCCN2CCOCC2)nc(N)n1 [SB-222517]	16%	0%	20%	30%	18%	5%	29%	0%	47%	1%	0%	0%	0%	0%	0%	13%	16%	0%	20%	11%
Nc1ncnc2scc(-c3ccc(NC(=O)Cc4cc(F)ccc4F)cc3)c12.O=C(O)C(F)(F)F [SB-731254-M]	0%	0%	11%	1%	34%	80%	0%	0%	0%	0%	0%	0%	0%	25%	89%	90.1%	28%	29%	0%	97.8%
CCn1cnc2c(NCc3ccccc3)ncnc21 [SKF-96418]	30%	0%	0%	38%	0%	0%	33%	16%	0%	0%	12%	0%	43%	16%	0%	19%	0%	0%	0%	10%
Nc1cccc(-c2ccc3c(N)n[nH]c3c2)c1 [GSK2193613]	0%	0%	6%	0%	3%	0%	21%	30%	5%	10%	6%	0%	7%	0%	9%	0%	25%	0%	22%	96.4%
COc1cccc(CC(=O)N2CCc3cc(-c4cn(C)c5ncnc(N)c45)ccc32)c1 [GSK2608899]	39%	0%	5%	5%	17%	64%	0%	0%	0%	0%	21%	52%	54%	12%	13%	0%	8%	16%	17%	96.9%
O=C(Nc1n[nH]c2nc(-c3cccc(O)c3)ccc12)C1CC1 [SB-711805]	0%	0%	0%	10%	7%	16%	23%	0%	0%	0%	28%	26%	0%	63%	4%	0%	0%	0%	0%	90.9%
Cc1ccc(O)cc1Nc1ccnc2ccc(C(C)(C)C)cc12 [GW856805]	38%	15%	56%	30%	51%	54%	51%	20%	9%	18%	38%	0%	21%	0%	29%	4%	45%	76%	1%	48%
Cl.Cl.NCC(NC(=O)c1cc(-c2cccnc2)c(-c2ccnc3[nH]ccc23)s1)c1ccccc1 (stereo not shown) [GSK1323434]	37%	0%	4%	0%	0%	0%	45%	15%	8%	13%	2%	0%	80%	50%	26%	0%	14%	18%	17%	84%
O=C(Nc1n[nH]c2nc(-c3ccccc3)ccc12)C1CC1 [SB-708999]	29%	6%	11%	3%	9%	0%	14%	47%	0%	0%	15%	37%	36%	60%	0%	0%	28%	1%	0%	93.9%
Cl.N#CCc1ccc(Nc2nccc(Nc3ccc(Oc4ccccc4)cc3)n2)cc1 [GW639905]	72%	36%	23%	0%	15%	0%	0%	24%	0%	0%	15%	0%	28%	6%	3%	0%	10%	74%	0%	41%
Cc1ccc(Nc2ccnc(Nc3ccc(C)c(F)c3)n2)cc1O.Cl [GW582868]	74%	29%	12%	0%	10%	0%	0%	48%	0%	17%	41%	12%	31%	49%	1%	0%	1%	53%	0%	25%
CN(C)CCOc1ccc(-c2cc(-c3ccc(Cl)c(O)c3)c(-c3ccncc3)[nH]2)cc1.Cl.Cl [SB-684387]	18%	6%	6%	8%	14%	21%	16%	45%	7%	0%	11%	21%	47%	33%	26%	28%	0%	55%	13%	27%
